In PubChem BioAssay (NCI):
About 83,000 compounds went through this panel and 20% of them were active in at least one assay; those are over-represented in the sample as a whole.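 Step 1: grow cells in 96-well plates. Step 2: add test compound at a single concentration. Step 3: incubate 48 h. Step 4: record percent growth.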 Activity calls are given as the source filed them. How the source made its calls: active means growth percent below 10; inactive means the rest.

Tests used:
Test in all cases: NCI-60 one-dose screen, 48 h (100 = growth as untreated, 0 = no growth, -100 = all killed)
Settings in all cases: 10 µM unless noted
NCI-H23 lung = system: NCI-H23 lung
NCI-H226 lung = system: NCI-H226 lung
NCI-H322M lung = system: NCI-H322M lung
HOP-62 NSCLC = system: HOP-62 NSCLC
NCI-H460 lung = system: NCI-H460 lung
NCI-H522 lung = system: NCI-H522 lung
A549/ATCC NSCLC = system: A549/ATCC NSCLC
786-0 renal = system: 786-0 renal
COLO 205 colon = system: COLO 205 colon
DU-145 prostate = system: DU-145 prostate
K-562 leukemia = system: K-562 leukemia
MALME-3M melanoma = system: MALME-3M melanoma
MDA-MB-231 breast = system: MDA-MB-231 breast
RXF 393 renal = system: RXF 393 renal
SF-268 CNS = system: SF-268 CNS
SF-295 CNS = system: SF-295 CNS
SF-539 CNS = system: SF-539 CNS
UACC-257 melanoma = system: UACC-257 melanoma
M14 melanoma = system: M14 melanoma
HOP-92 NSCLC = system: HOP-92 NSCLC

Measured: growth

CCS(=O)(=O)N1CCCC(C(=O)Nc2nc3ccc(NC(=O)c4ccc(F)c(OC)c4F)cc3s2)C1 (stereo not drawn)
inactive: NCI-H23 lung 47.5% | NCI-H226 lung 48% | NCI-H322M lung 82.3% | HOP-62 NSCLC 80.6% | NCI-H460 lung 62.5% | NCI-H522 lung 52% | A549/ATCC NSCLC 77.4% | 786-0 renal 58.1% | COLO 205 colon 54.3% | DU-145 prostate 77.2% | K-562 leukemia 38.6% | MALME-3M melanoma 67.9% | MDA-MB-231 breast 81.7% | RXF 393 renal 26.9% | SF-268 CNS 68.5% | SF-295 CNS 48.8% | SF-539 CNS 57.6% | UACC-257 melanoma 37.4% | M14 melanoma 78.5%

Cn1nc(C(F)(F)F)cc1-c1cc(Cl)c(COc2ccc(Cl)cc2)c(-c2ccc(Cl)c(C(F)(F)F)c2)c1O
active: NCI-H23 lung -46.7% | NCI-H226 lung -39.5% | NCI-H322M lung 6.41% | HOP-62 NSCLC -40.9% | NCI-H460 lung -48.1% | NCI-H522 lung -27.7% | A549/ATCC NSCLC 2.95% | 786-0 renal -63.5% | COLO 205 colon -83.2% | DU-145 prostate 8.66% | K-562 leukemia 1.2% | MALME-3M melanoma -52.4% | RXF 393 renal -47.7% | SF-268 CNS -0.375% | SF-295 CNS -70.8% | SF-539 CNS -77.9% | UACC-257 melanoma -31.4% | M14 melanoma -67%

CCN1C(=O)N(CC)C2NNC(Sc3c(C(=O)O)c4ccccc4n(C4CCCC4)c3=O)=NC21 (stereo not drawn)
active: NCI-H522 lung -23.1% | COLO 205 colon -31.1% | DU-145 prostate 2.94% | SF-295 CNS 8% | SF-539 CNS -24.7% | M14 melanoma -7.72%
inactive: NCI-H23 lung 36.8% | NCI-H226 lung 42% | NCI-H322M lung 67.3% | HOP-62 NSCLC 44.1% | HOP-92 NSCLC 73.4% | A549/ATCC NSCLC 28.2% | 786-0 renal 22.9% | K-562 leukemia 13.9% | MALME-3M melanoma 72.4% | MDA-MB-231 breast 12.3% | RXF 393 renal 50.2% | SF-268 CNS 39.2% | UACC-257 melanoma 58.7%

COc1ccc(C2=NN(c3ccccc3)C(c3ccc(OCc4ccccc4)c(OC)c3)C2)cc1OC (stereo not drawn)
inactive: NCI-H23 lung 107% | NCI-H226 lung 124% | NCI-H322M lung 103% | HOP-62 NSCLC 109% | NCI-H460 lung 104% | NCI-H522 lung 85.4% | A549/ATCC NSCLC 101% | 786-0 renal 97.1% | COLO 205 colon 94.1% | DU-145 prostate 113% | MALME-3M melanoma 99.1% | MDA-MB-231 breast 101% | RXF 393 renal 86.2% | SF-268 CNS 90% | SF-295 CNS 91.3% | SF-539 CNS 98.7% | UACC-257 melanoma 90.9% | M14 melanoma 91.2%

O=C(O)Cn1c(O)c(/C=C2/C=c3cc4c(cc3=NC2=O)OCCO4)sc1=S
inactive: NCI-H23 lung 97.7% | NCI-H226 lung 103% | NCI-H322M lung 101% | HOP-62 NSCLC 105% | NCI-H460 lung 118% | NCI-H522 lung 103% | A549/ATCC NSCLC 114% | 786-0 renal 108% | COLO 205 colon 119% | DU-145 prostate 118% | K-562 leukemia 106% | MALME-3M melanoma 100% | MDA-MB-231 breast 103% | RXF 393 renal 117% | SF-268 CNS 118% | SF-295 CNS 94.6% | SF-539 CNS 107% | UACC-257 melanoma 108% | M14 melanoma 111%

CC(C)CCNC(=O)N/C(N)=N/c1nc2ccccc2s1
inactive: NCI-H23 lung 46.9% | NCI-H226 lung 52.1% | NCI-H322M lung 83.1% | HOP-62 NSCLC 73.6% | NCI-H460 lung 66.5% | NCI-H522 lung 54.2% | A549/ATCC NSCLC 64.6% | 786-0 renal 80.9% | COLO 205 colon 103% | DU-145 prostate 66.4% | K-562 leukemia 28.7% | MALME-3M melanoma 77.1% | RXF 393 renal 74.7% | SF-268 CNS 72% | SF-295 CNS 45.3% | SF-539 CNS 56.8% | UACC-257 melanoma 35.5% | M14 melanoma 79.6%

COc1ccc(NC(=O)c2sc3nc(C(C)C)ccc3c2N)cc1
inactive: NCI-H23 lung 75.3% | NCI-H226 lung 71.7% | NCI-H322M lung 69.5% | HOP-62 NSCLC 93.2% | NCI-H460 lung 88% | NCI-H522 lung 75.7% | A549/ATCC NSCLC 59.2% | 786-0 renal 97.5% | COLO 205 colon 113% | DU-145 prostate 78.9% | K-562 leukemia 50% | MALME-3M melanoma 83.4% | RXF 393 renal 89.2% | SF-268 CNS 99.7% | SF-295 CNS 72.3% | SF-539 CNS 84.1% | UACC-257 melanoma 88.7% | M14 melanoma 93.4%

O=C1Nc2cc(Cl)ccc2/C1=C/c1cccc(OCc2ccccn2)c1
active: NCI-H522 lung -42.4% | DU-145 prostate 9.98% | K-562 leukemia 4.79% | RXF 393 renal -3.29% | SF-539 CNS -48.2% | M14 melanoma -9.46%
inactive: NCI-H23 lung 19.6% | NCI-H226 lung 38.6% | NCI-H322M lung 68.2% | HOP-62 NSCLC 17.4% | NCI-H460 lung 13.9% | A549/ATCC NSCLC 37.5% | 786-0 renal 10.8% | COLO 205 colon 51.7% | MALME-3M melanoma 36.4% | SF-268 CNS 13.1% | SF-295 CNS 13.6% | UACC-257 melanoma 44.4%

CN(C)c1nc(NCCNS(=O)(=O)c2ccc(C(=O)/C=C/c3ccc(Cl)cc3)cc2)nc(Nc2ccc(F)cc2)n1
active: NCI-H23 lung -38.6% | NCI-H226 lung -53.3% | NCI-H322M lung 6.91% | NCI-H460 lung -67.9% | NCI-H522 lung -87.4% | A549/ATCC NSCLC -23.5% | 786-0 renal -86% | COLO 205 colon -82.9% | DU-145 prostate -23.1% | K-562 leukemia 1.01% | MALME-3M melanoma -46.6% | MDA-MB-231 breast -61.4% | RXF 393 renal -81.3% | SF-268 CNS 3.35% | SF-295 CNS -26.6% | SF-539 CNS -98% | UACC-257 melanoma -4.45% | M14 melanoma -65.8%
inactive: HOP-62 NSCLC 15.4%

O=c1cc(-c2ccccc2)oc2cc(OCCCC[P+](c3ccccc3)(c3ccccc3)c3ccccc3)cc(O)c12
active: NCI-H23 lung -93% | NCI-H226 lung -29% | NCI-H322M lung -100% | HOP-62 NSCLC -63.6% | NCI-H460 lung -75.8% | NCI-H522 lung -81.9% | A549/ATCC NSCLC -56% | 786-0 renal -69.5% | COLO 205 colon -56.3% | DU-145 prostate -94.8% | K-562 leukemia -24.1% | MALME-3M melanoma -88% | MDA-MB-231 breast -32.2% | SF-268 CNS -59% | SF-295 CNS -96.1% | SF-539 CNS -95.7% | UACC-257 melanoma -91% | M14 melanoma -70.1%

CC(=O)N1CCN(Cc2ccc3c(NNC(=O)c4cnccn4)nc4cc(F)ccc4n23)CC1
active: NCI-H226 lung 8.73% | NCI-H460 lung 9.64% | 786-0 renal 0.0554% | COLO 205 colon 9.92% | SF-539 CNS 6.02% | M14 melanoma -31.4%
inactive: NCI-H23 lung 34.3% | NCI-H322M lung 32.7% | HOP-62 NSCLC 15.4% | NCI-H522 lung 57.2% | A549/ATCC NSCLC 25.4% | DU-145 prostate 39.4% | MALME-3M melanoma 30.4% | MDA-MB-231 breast 36.5% | RXF 393 renal 54.2% | SF-268 CNS 28.7% | SF-295 CNS 10.7% | UACC-257 melanoma 13.3%

C=C1CCC2C3(C)COC(c4cccc(F)c4)OC3CCC2(C)C1C/C=C1/C(=O)OCC1O (stereo not drawn)
inactive: NCI-H226 lung 30.7% | NCI-H322M lung 53.3% | HOP-62 NSCLC 22.6% | A549/ATCC NSCLC 23.3% | K-562 leukemia 10.5% | SF-268 CNS 67.9%
active: NCI-H23 lung -37.6% | NCI-H460 lung 8.73% | NCI-H522 lung -76.1% | 786-0 renal -84.8% | COLO 205 colon -51.5% | DU-145 prostate 4.04% | MALME-3M melanoma -41.9% | MDA-MB-231 breast -32.8% | RXF 393 renal -70.5% | SF-295 CNS 2.97% | SF-539 CNS -72.5% | UACC-257 melanoma -28.8% | M14 melanoma -40.7%

CC1=C(C(=O)c2ccccc2)C(c2cccc3ccccc23)n2c(nc3ccccc32)N1 (stereo not drawn)
inactive: NCI-H23 lung 56.5% | NCI-H226 lung 50% | NCI-H322M lung 87.5% | HOP-62 NSCLC 40.4% | NCI-H460 lung 87% | NCI-H522 lung 66.5% | A549/ATCC NSCLC 40.8% | 786-0 renal 70.6% | COLO 205 colon 65.3% | DU-145 prostate 67.3% | K-562 leukemia 39.3% | MALME-3M melanoma 57.4% | RXF 393 renal 76.4% | SF-268 CNS 60.1% | SF-295 CNS 76.9% | UACC-257 melanoma 84% | M14 melanoma 73.5%
active: SF-539 CNS 1.2%

N#Cc1c(-c2ccccc2Cl)cc(-c2ccc3ccccc3c2)[nH]c1=O
active: NCI-H226 lung -24.5% | HOP-62 NSCLC -7.48% | NCI-H460 lung -13.8% | 786-0 renal -40.9% | RXF 393 renal -6.69% | SF-295 CNS 1.62%
inactive: NCI-H23 lung 38.8% | NCI-H322M lung 28.1% | NCI-H522 lung 85% | A549/ATCC NSCLC 17.5% | COLO 205 colon 108% | DU-145 prostate 49% | K-562 leukemia 62% | MALME-3M melanoma 12.9% | SF-268 CNS 22.5% | SF-539 CNS 16.5% | UACC-257 melanoma 70.3% | M14 melanoma 25.1%

CC1=C(C(=O)OC(C)C)C(c2cccc(O)c2)NC(=S)N1 (stereo not drawn)
inactive: NCI-H23 lung 106% | NCI-H226 lung 101% | NCI-H322M lung 103% | HOP-62 NSCLC 95.9% | NCI-H460 lung 110% | NCI-H522 lung 91.8% | A549/ATCC NSCLC 103% | 786-0 renal 106% | COLO 205 colon 107% | DU-145 prostate 104% | K-562 leukemia 83.2% | MALME-3M melanoma 92.7% | RXF 393 renal 110% | SF-268 CNS 109% | SF-295 CNS 96.8% | SF-539 CNS 94.7% | UACC-257 melanoma 92.8% | M14 melanoma 109%

CCCCSc1nc(Nc2ccc(C(C)=O)cc2)c(C#N)c(-c2ccc(OC)cc2)n1
inactive: NCI-H23 lung 60.8% | NCI-H226 lung 31.3% | NCI-H322M lung 75.4% | HOP-62 NSCLC 73.9% | NCI-H460 lung 27.6% | NCI-H522 lung 87.8% | A549/ATCC NSCLC 45.5% | COLO 205 colon 82.3% | DU-145 prostate 88.5% | K-562 leukemia 69.6% | MALME-3M melanoma 77.2% | MDA-MB-231 breast 60.6% | SF-268 CNS 63.1% | SF-295 CNS 47.6% | SF-539 CNS 25.9% | UACC-257 melanoma 104% | M14 melanoma 91.8%
active: 786-0 renal -12.4%
